In PubChem BioAssay (NCI):
The panel holds about 83,000 compounds, 20% with a hit somewhere; the sample as a whole holds those more often.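 Plates (96-well) were seeded with cells, treated with compound at one concentration, and incubated for 48 hours before percent growth was determined.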 Active and inactive are the calls of the source. The calls were made as follows: active = growth percent below 10; inactive = the rest.

What was measured:
Assay in all cases: NCI-60 one-dose screen, 48 h (100 = growth as untreated, 0 = no growth, -100 = all killed)
Settings in all cases: 10 µM
NCI-H23 lung = tested on: NCI-H23 lung
NCI-H226 lung = tested on: NCI-H226 lung
NCI-H322M lung = tested on: NCI-H322M lung
HOP-62 NSCLC = tested on: HOP-62 NSCLC
NCI-H460 lung = tested on: NCI-H460 lung
HOP-92 NSCLC = tested on: HOP-92 NSCLC
NCI-H522 lung = tested on: NCI-H522 lung
A549/ATCC NSCLC = tested on: A549/ATCC NSCLC
786-0 renal = tested on: 786-0 renal
COLO 205 colon = tested on: COLO 205 colon
DU-145 prostate = tested on: DU-145 prostate
MALME-3M melanoma = tested on: MALME-3M melanoma
MDA-MB-231 breast = tested on: MDA-MB-231 breast
RXF 393 renal = tested on: RXF 393 renal
SF-268 CNS = tested on: SF-268 CNS
SF-295 CNS = tested on: SF-295 CNS
SF-539 CNS = tested on: SF-539 CNS
UACC-257 melanoma = tested on: UACC-257 melanoma
M14 melanoma = tested on: M14 melanoma

Measured: growth

CCN1CCN(c2ccc(NC(=O)Nc3ccc(-c4cc(C(=O)NC)c5ncccc5n4)cc3)cc2C(F)(F)F)CC1
active: NCI-H23 lung -99% | NCI-H226 lung -61.9% | NCI-H322M lung -100% | HOP-62 NSCLC -92.2% | NCI-H460 lung -100% | HOP-92 NSCLC -81.8% | NCI-H522 lung -93.3% | A549/ATCC NSCLC -88.4% | 786-0 renal -100% | COLO 205 colon -76.3% | DU-145 prostate -100% | MALME-3M melanoma -100% | MDA-MB-231 breast -100% | RXF 393 renal -94.4% | SF-268 CNS -77.5% | SF-295 CNS -99% | SF-539 CNS -100% | UACC-257 melanoma -96.7% | M14 melanoma -100%

CC[C@@]1(O)C(=O)OCc2c1cc1n(c2=O)Cc2c-1nc1cc(F)c(C)c3c1c2[C@@H](N)CC3
inactive: HOP-92 NSCLC 15.1% | MDA-MB-231 breast 10.8%
active: NCI-H23 lung -57.4% | NCI-H226 lung -54.1% | NCI-H322M lung 0.642% | HOP-62 NSCLC -31.7% | NCI-H460 lung -4.63% | NCI-H522 lung -53.9% | A549/ATCC NSCLC -57.9% | 786-0 renal 5.22% | COLO 205 colon -81.6% | DU-145 prostate 6.82% | MALME-3M melanoma -55.8% | RXF 393 renal -77.2% | SF-268 CNS 6.53% | SF-295 CNS -0.789% | SF-539 CNS -74.9% | UACC-257 melanoma -59.6% | M14 melanoma -20.8%

CCN(CC)CCOc1ccc(C(=C(C)c2ccccc2)c2ccc(OCCN(CC)CC)cc2)cc1
active: HOP-62 NSCLC -44.3% | NCI-H460 lung 4.41% | HOP-92 NSCLC -21.3% | NCI-H522 lung 3.11% | 786-0 renal -51.6% | COLO 205 colon -88.2% | MALME-3M melanoma -100% | MDA-MB-231 breast -60.4% | RXF 393 renal -74.5% | SF-295 CNS -63.6% | SF-539 CNS -98.1% | UACC-257 melanoma -83.4% | M14 melanoma -53.5%
inactive: NCI-H23 lung 19.9% | NCI-H226 lung 71% | NCI-H322M lung 31.1% | A549/ATCC NSCLC 15.2% | DU-145 prostate 41.4% | SF-268 CNS 11.6%

O=c1[nH][nH]c(Nc2ccccc2)c1N=Nc1ccc(F)cc1
inactive: NCI-H23 lung 102% | NCI-H226 lung 84.4% | NCI-H322M lung 83.5% | HOP-62 NSCLC 119% | NCI-H460 lung 101% | HOP-92 NSCLC 71.2% | NCI-H522 lung 75.1% | A549/ATCC NSCLC 84.8% | 786-0 renal 91.3% | COLO 205 colon 107% | DU-145 prostate 102% | MALME-3M melanoma 116% | MDA-MB-231 breast 86.6% | RXF 393 renal 83.1% | SF-268 CNS 81.5% | SF-295 CNS 111% | SF-539 CNS 92.8% | UACC-257 melanoma 127% | M14 melanoma 107%

O=C(Cn1cc(CSc2nnc3oc4ccccc4n23)nn1)Nc1cccc(Cl)c1
inactive: NCI-H23 lung 60.2% | NCI-H226 lung 65% | NCI-H322M lung 84.1% | HOP-62 NSCLC 72.9% | NCI-H460 lung 91.1% | HOP-92 NSCLC 52.1% | NCI-H522 lung 47.6% | A549/ATCC NSCLC 62.9% | 786-0 renal 93.3% | COLO 205 colon 97.8% | DU-145 prostate 85.6% | MALME-3M melanoma 72.8% | MDA-MB-231 breast 63.4% | RXF 393 renal 76.8% | SF-268 CNS 71.8% | SF-295 CNS 66.8% | SF-539 CNS 70.6% | UACC-257 melanoma 71% | M14 melanoma 87.8%

O=C(CS(=O)(=O)c1oc(-c2ccc(Cl)cc2)nc1S(=O)(=O)c1ccccc1)N1CCCC1
inactive: NCI-H23 lung 17.1% | NCI-H226 lung 71.9% | NCI-H322M lung 83.9% | HOP-62 NSCLC 93.5% | NCI-H460 lung 73.3% | A549/ATCC NSCLC 79.1% | SF-268 CNS 74.5% | SF-295 CNS 80.8%
active: HOP-92 NSCLC -73% | NCI-H522 lung -89.3% | 786-0 renal -44.3% | COLO 205 colon -91% | DU-145 prostate -100% | MALME-3M melanoma -99.2% | MDA-MB-231 breast -88.3% | RXF 393 renal -97.8% | SF-539 CNS -78.6% | UACC-257 melanoma -77.8% | M14 melanoma -31.5%

C=C(C)[C@@H]1CC[C@]2(COP(=O)(OCC)OCC)CC[C@]3(C)[C@H](CC[C@@H]4[C@@](C)(CCCN)[C@H](C(=C)C)CC[C@]43C)[C@@H]12
active: NCI-H460 lung 8.95% | RXF 393 renal 6.32%
inactive: NCI-H23 lung 23.3% | NCI-H226 lung 29% | NCI-H322M lung 62.1% | HOP-62 NSCLC 53.5% | HOP-92 NSCLC 25.2% | NCI-H522 lung 19.6% | A549/ATCC NSCLC 21.5% | 786-0 renal 20.4% | COLO 205 colon 29.7% | DU-145 prostate 38% | MALME-3M melanoma 15.7% | MDA-MB-231 breast 21.9% | SF-268 CNS 42% | SF-295 CNS 24.7% | SF-539 CNS 19% | UACC-257 melanoma 20.5% | M14 melanoma 18.2%

O=C1CCC(N2Cc3c(C#CCCCNC(=O)c4ccc(NC(=O)[C@@H]5NC6(CCCCC6)[C@@]6(C(=O)Nc7cc(Cl)ccc76)[C@H]5c5cccc(Cl)c5F)cc4)cccc3C2=O)C(=O)N1 (some centres not stated)
inactive: NCI-H23 lung 74.4% | NCI-H226 lung 24.1% | NCI-H322M lung 77.5% | HOP-62 NSCLC 72.7% | NCI-H460 lung 33.1% | HOP-92 NSCLC 39.3% | NCI-H522 lung 70.3% | A549/ATCC NSCLC 34.5% | 786-0 renal 48.4% | COLO 205 colon 70.5% | DU-145 prostate 82.1% | MALME-3M melanoma 17.7% | MDA-MB-231 breast 52% | RXF 393 renal 46.3% | SF-268 CNS 70.3% | SF-295 CNS 54.8% | SF-539 CNS 35.1% | UACC-257 melanoma 60.5% | M14 melanoma 50.1%
